# In PubChem BioAssay (NCI):
# Several values for one entry are separate records, joined by “and”; a condition that tells them apart may be missing. Equal values may be shown once. About 83,000 compounds went through this panel and 20% of them were active in at least one assay; those are over-represented in the sample as a whole.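 The endpoint reported here, percent growth, reads 100 for growth as untreated, 0 for no net growth and -100 for all cells dead.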 Unmarked numbers belong to inactive results. Activity calls are given as the source filed them. Rule for the calls: active = growth percent below 10; inactive = the rest.
# Test system: HL-60(TB) leukemia
# Assay: NCI-60 one-dose screen, 48 h (100 = growth as untreated, 0 = no growth, -100 = all killed)
# Conditions: 10 µM unless noted
row,SMILES,growth
1,Cc1ccc2c(c1)sc(-c1ccc(N(C)C)cc1)[n+]2C,-45.4% (active)
2,CCCCCCCCCCNCCSS(=O)(=O)O,79%
3,CCCCN(CCCC)CCCNc1c2c(nc3ccc(Cl)cc13)CCCC2,89%
4,NC(Cc1c[nH]c2ccccc12)C(=O)O (stereo not given),108% and 109%
5,C=CCN=c1sc2c(n1NC(=O)c1cc3ccc1CCc1ccc(cc1)CC3)C(=O)c1ccccc1C2=O,-20.1% (active)
6,O=[N+]([O-])c1cccc2cc(S(=O)(=O)O)ccc12,76.9%
7,CN(C)C/C=C/C(=O)Nc1cc2c(Nc3ccc(F)c(Cl)c3)ncnc2cc1O[C@H]1CCOC1,-44.7% (active)
8,O=[N+]([O-])c1ccc2c(N=Nc3ccc4ccccc4c3O)c(O)cc(S(=O)(=O)O)c2c1,108%
9,CCN(CC)CCOc1ccc(/C(=C(/C)c2ccccc2)c2ccc(OC(C)=O)cc2)cc1,117%
10,O=C(/C=C/C=C/c1ccc2c(c1)OCO2)N1CCCCC1,100% and 93.4%
11,Cc1nn(-c2ccccc2)c(N2CCOCC2)c1/C=N/N=c1\sc2ccccc2n1C,67.2%
12,Cc1nc2c(=O)[nH]c(SCC(=O)Nc3cccc(F)c3)nc2[nH]c1=O,105%
13,Cn1cccc1/C=C1/SC(=S)N(CCc2ccc(O)cc2)C1=O,1.22% (active)
14,CC1=NC2=CC=CC3=NC(C(Cl)(Cl)Cl)=NC(=N1)N23,25.2%
15,NS(=O)(=O)c1ccc(CCNC(=O)/C=C/c2ccc(Cl)cc2)cc1,89.1%
